{"source": "PubChem BioAssay AID504444", "about": "(National Center for Advancing Translational Sciences (NCATS), 2011)", "note": "Among all 360,000 compounds or so, about 7,500 (2.1%) were called active. A call without a number means that no potency is given here. Another 20% or so got no clear call; they are omitted. Calls follow the shape of the dose curve; as a rule, active = well fitted inhibition curve with a large enough effect; inconclusive = small, poorly fitted or top-dose-only effect, or effect the other way; inactive = flat fitted curve, though single readings scatter. Only a selection was taken, and actives are over-represented in it overall. Potency is read from the fitted curve at half-maximal effect.", "data": [{"experiment": "Nrf2 qHTS screen for inhibitors; also: nearly all actives have a fitted effect of over 60% in size", "details": "A549 ARE-Fluc reporter, luciferase luminescence, 18-24 h; series mostly up to 46 µM", "procedure,_shortened": "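Reporter: ARE-Fluc in A549. Exposure: 18-24 h, 37 °C, 5% CO2, 5% FBS OPTI-MEM. Readouts: fluorescent cytotoxicity (CellTiter-Fluor), then luminescent Nrf2 signal after BugLite.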", "values": [{"compound": "Cc1ccc(-c2ccc(=O)n(Cc3ccc(F)cc3Cl)n2)cc1", "Potency": "inactive"}, {"compound": "CCCn1nnnc1NC(=O)COc1ccc(Cl)cc1C", "Potency": "13 µM (active)"}, {"compound": "O=C(C1CCCN(S(=O)(=O)c2cccc3nonc23)C1)N1CCN(c2ccccc2F)CC1", "note": "(stereo not given)", "Potency": "inactive"}, {"compound": "Cc1cc2c(cc1C)C(c1cccc(OC(C)C)c1)CC(=O)N2", "note": "(stereo not given)", "Potency": "16.4 µM (active)"}, {"compound": "CC(C)(C)C(=O)Nc1cccc(-c2ccc[nH]2)n1", "Potency": "inactive"}, {"compound": "O=C(Nc1cccc(NC(=O)c2ccc(Br)cc2)c1)c1ccccc1", "Potency": "inactive"}, {"compound": "CCOCCOC(=O)C1=C(C)NC(=O)NC1c1ccc2c(c1)OCO2", "note": "(stereo not given)", "Potency": "inactive"}, {"compound": "Cc1cccc(C=CC(=O)c2ccc(Cl)cc2)c1", "Potency": "inactive"}, {"compound": "CCN(CC)S(=O)(=O)c1ccc(Cl)c(NC(=O)c2ccncc2)c1", "Potency": "inactive"}, {"compound": "Cc1[nH]c(=O)c(C(=O)/C=C/c2ccccc2)c2c1CCCC2", "Potency": "20.6 µM (active)"}, {"compound": "COC(=O)c1ccc(NCc2cc(O)ccc2O)cc1", "Potency": "inactive"}, {"compound": "O=C(N/N=C/c1ccccn1)c1cccc(NC(=O)c2ccc(Cl)cc2)c1", "Potency": "23.1 µM (active)"}, {"compound": "Cc1ccccc1NC(=O)CSC(=O)c1ccccc1", "Potency": "inactive"}, {"compound": "CC(C)Oc1ccc(CCC(=O)NNC(=S)NCc2ccccc2)cc1", "Potency": "inactive"}, {"compound": "O=C(C1CCCN(S(=O)(=O)c2ccccc2)C1)N1CCN(c2ccc(F)cc2)CC1", "note": "(stereo not given)", "Potency": "23.1 µM (active)"}, {"compound": "CCOc1ccc(N2C(=O)CC(N(O)c3ccccc3)C2=O)cc1", "note": "(stereo not given)", "Potency": "inactive"}, {"compound": "COC(=O)c1c(NC(=O)c2ccc(Cl)c(Cl)c2)sc2c1CCCC2", "Potency": "inactive"}, {"compound": "COc1cc(C2c3c(oc4ccccc4c3=O)C(=O)N2c2nc(C)c(C)s2)ccc1O", "note": "(stereo not given)", "Potency": "inactive"}, {"compound": "COc1cccc(C(=O)NC2CCN(C#N)CC2)c1", "Potency": "inactive"}, {"compound": "Cc1ccc(S(=O)(=O)c2nc(-c3cccs3)oc2NCc2cccnc2)cc1", "Potency": "inactive"}, {"compound": "CCOc1ccc(NC(=O)CN2CCN(CC(=O)Nc3ccc(OC)cc3)CC2)cc1", "Potency": "inactive"}, {"compound": "COc1ccc(NC(=O)c2cnc(NS(=O)(=O)c3ccccc3)nc2)cc1", "Potency": "inactive"}, {"compound": "O=C(c1ccc(Cl)c(S(=O)(=O)N2CCCCC2)c1)N1CCCCCC1", "Potency": "inactive"}, {"compound": "CCN(c1ccccc1)S(=O)(=O)c1cccc(C(=O)NCc2ccccc2CN2CCOCC2)c1", "Potency": "inactive"}, {"compound": "CC(=O)c1cccc(OCc2cc(C(=O)NC(C)Cc3cccnc3)no2)c1", "note": "(stereo not given)", "Potency": "inactive"}, {"compound": "CCc1ccc(S(=O)(=O)n2ccnc2)cc1", "Potency": "inactive"}, {"compound": "COc1ccccc1C(=O)OCc1cc(=O)n2nc(-c3cccs3)sc2n1", "Potency": "inactive"}, {"compound": "O=C(CCc1ccccc1)NNC(=O)c1ccc(Br)cc1", "Potency": "inactive"}, {"compound": "COc1ccc(N2CCN(Cc3nc4c(c(=O)[nH]c(=O)n4C)n3Cc3ccc(Cl)cc3)CC2)cc1", "Potency": "inactive"}, {"compound": "OCCCNc1nccc(-c2cc(Nc3cccc(Cl)c3)ncn2)n1", "Potency": "2.06 µM (active)"}, {"compound": "C=CC[C@@H](CC(=O)N[C@H](CO)Cc1ccccc1)C(=O)N[C@@H](COC(=O)[C@@H](CC=C)Cc1ccc(F)cc1)Cc1c[nH]c2ccccc12", "Potency": "inactive"}, {"compound": "COc1cc2c(cc1OC)C(c1ccncc1)CC(=O)N2", "note": "(stereo not given)", "Potency": "inactive"}, {"compound": "COc1ccccc1CNC(=O)C(Cc1ccccc1)NS(=O)(=O)c1ccc2c(c1)oc(=O)n2C", "note": "(stereo not given)", "Potency": "inactive"}, {"compound": "Cn1nc(-c2ccccc2)c(CSc2cccc(Cl)c2)c1Cl", "Potency": "inactive"}, {"compound": "CCN1CCc2nc3sc(C(=O)Nc4ccccc4OC(F)(F)F)c(N)c3cc2C1", "Potency": "inactive"}, {"compound": "Cc1ccccc1-c1nc2cc(NC(=O)c3cccc(OCCC(C)C)c3)ccc2o1", "Potency": "6.51 µM (active)"}, {"compound": "COc1ccc(CCNC(=O)CCCCn2c(=O)c3ccccc3n(Cc3ccccc3)c2=O)cc1OC", "Potency": "inactive"}, {"compound": "CCc1ccccc1NC(=O)Cn1c(=O)n(CC2CCC(C(=O)NCCc3ccccc3)CC2)c(=O)c2ccccc21", "note": "(stereo not given)", "Potency": "inactive"}, {"compound": "Cc1ccccc1Cn1nc(C)c(NC(=O)c2cc(-c3ccc(F)cc3)on2)c1C", "Potency": "inactive"}, {"compound": "COc1cccc(Cn2c(SCc3ccc(C(=O)N4CCC(C)CC4)cc3)nc3ccncc32)c1", "Potency": "20.6 µM (active)"}, {"compound": "COc1ccc(CNC(=O)CSCc2nc(-c3ccccc3F)oc2C)cc1", "Potency": "inactive"}, {"compound": "COc1ccc(-n2c(=O)c3sc4ccccc4c3n(CC(=O)Nc3cccc(C)c3)c2=O)cc1", "Potency": "inactive"}, {"compound": "O=C(CCCCCCCC(=O)N1CCCCC1)N1CCCCC1", "Potency": "inactive"}, {"compound": "CCc1cc2c(cc3c(=O)n(CC(=O)NCc4cccc(Cl)c4)nc(CC)n32)s1", "Potency": "inactive"}, {"compound": "CCN1CCN(CCNC(=O)c2ccc(/C=C3/Sc4ccccc4N(Cc4cccc(C)c4)C3=O)cc2)CC1", "Potency": "inactive"}, {"compound": "O=c1[nH]c(N2CCN(Cc3ccc4c(c3)OCO4)CC2)nc2c1CCCC2", "Potency": "inactive"}, {"compound": "COCCOC(=O)C1=C(C)NC(=O)NC1c1ccc(Cl)cc1", "note": "(stereo not given)", "Potency": "inactive"}, {"compound": "CC(=O)Nc1ccc(S(=O)(=O)NCCC(=O)N2CCN(c3ccccc3Cl)CC2)cc1", "Potency": "inactive"}, {"compound": "CCN1/C(=C/C(=S)Nc2ccccc2)Sc2ccccc21", "Potency": "6.51 µM (active)"}, {"compound": "Cc1cccc(C)c1OC(=O)CSc1nnc(-c2ccccc2)o1", "Potency": "inactive"}, {"compound": "NC(=O)CC(NC(=O)Cc1ccc(Br)cc1)c1ccc(NC2CC3CCC2C3)c([N+](=O)[O-])c1", "note": "(stereo not given)", "Potency": "18.4 µM (active)"}, {"compound": "O=C(NCc1ccc2c(c1)OCO2)c1cc([N+](=O)[O-])ccc1N1CCOCC1", "Potency": "inactive"}, {"compound": "Cc1cc(C)c(NC(=O)CSc2nc3ccncc3[nH]2)c(C)c1", "Potency": "inactive"}, {"compound": "COc1ccc(C2=NC3(CCCCC3)N(CC(=O)Nc3ccc(C(C)C)cc3)C2=O)cc1", "Potency": "inactive"}, {"compound": "COc1cccc(/C=N/Nc2cc(C)nc(-c3ccccc3O)n2)c1O", "Potency": "14.6 µM (active)"}, {"compound": "NC(=O)c1c(NC(=O)CSc2nc(N)cc(=O)[nH]2)sc2c1CCCC2", "Potency": "inactive"}, {"compound": "CCn1c(O)c(N=NC(=O)c2cccc(S(=O)(=O)N3CCCCC3)c2)c2ccccc21", "Potency": "20.6 µM (active)"}, {"compound": "Cn1c(=O)n(C)c2cc(NS(=O)(=O)c3ccc(F)cc3)ccc21", "Potency": "inactive"}, {"compound": "COCCNC(=O)c1ccc(N2CCC3(CC2)OCCO3)c([N+](=O)[O-])c1", "Potency": "inactive"}, {"compound": "CCCCn1nc(C(=O)Nc2cccc(C(=O)NC3CC3)c2)c2ccccc2c1=O", "Potency": "inactive"}]}]}
